Compounds with a hit are over-represented: about 8.9% of the library has one in this group of screens.
IMPase Li inh = qHTS Assay for Identifying the Cell-Membrane Permeable IMPase Inhibitors: Potentiation with Lithium. CHO-M1 cells, IP1 TR-FRET (IP-One), carbachol + lithium. Potency, µM (series often up to 59.4 µM), most hits filed as inhibitors. 0.35% of 210,000 active;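 further: IP1 builds up when IMPase is blocked and the TR-FRET signal falls; nearly all actives have a fitted effect of over 50% in size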
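Concentration–response in CHO-M1 cells, lithium-potentiated; 30 min at 37C. IP1 detected by competitive TR-FRET after 10 min lysis at RT. Hill-fitted AC50.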
ALDH1A1 inh = qHTS Assay for Inhibitors of Aldehyde Dehydrogenase 1 (ALDH1A1). Aldehyde dehydrogenase 1A1 (Homo sapiens), P00352. Purified ALDH1A1, NADH fluorescence, propionaldehyde substrate. Potency, µM (doses to about 75.3 µM), actives largely listed as inhibitors. 7.3% of 220,000 active; active means well fitted inhibition curve with a large enough effect, not every such curve was filed as active; inconclusive means small, poorly fitted or top-dose-only effect, or another doubt; inactive means no such curve, though single readings can be large or run the other way
ALOX12 inhib = qHTS Assay for Inhibitors of 12-hLO (12-human lipoxygenase); Polyunsaturated fatty acid lipoxygenase ALOX12 (Homo sapiens), P18054; purified 12-hLO, xylenol orange hydroperoxide absorbance; Potency, µM (top dose mostly 57.1 µM), actives largely listed as inhibitors; 0.12% of 150,000 active; AID 1452, 2008; further: nearly all actives have a fitted effect of over 55% in size
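Xylenol orange chromogenic assay: hydroperoxide from 12hLO oxidises Fe(II), giving red-shifted Fe(III)-XO absorbance. Conditions: 150 nM enzyme, 40 uM arachidonic acid, 25 mM Hepes pH 7.0, 0.01% Triton X-100, 30 min, room temperature.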
NPSR antag = qHTS Assay for Antagonists of the Neuropeptide S Receptor: cAMP Signal Transduction; Potency, µM (doses to about 38.3 µM), most hits filed as inhibitors; CHO-NPSR cells, cAMP TR-FRET, antagonist mode; AID 1461, 2008; 1% of 220,000 active; Q6W5P4; further: nearly all actives have a fitted effect of over 50% in size
HPGD inh = qHTS Assay for Inhibitors of HPGD (15-Hydroxyprostaglandin Dehydrogenase). 15-hydroxyprostaglandin dehydrogenase [NAD(+)] (Homo sapiens), P15428. purified HPGD, NADH fluorescence kinetic, PGE2 substrate. Potency, µM, actives largely listed as inhibitors. 4.3% of 150,000 active. AID 894, 2007; active means well fitted inhibition curve with a large enough effect, not every such curve was filed as active; inconclusive means small, poorly fitted or top-dose-only effect, or another doubt; inactive means no such curve, though single readings can be large or run the other way
Target sequence (P15428 whole entry, looked up): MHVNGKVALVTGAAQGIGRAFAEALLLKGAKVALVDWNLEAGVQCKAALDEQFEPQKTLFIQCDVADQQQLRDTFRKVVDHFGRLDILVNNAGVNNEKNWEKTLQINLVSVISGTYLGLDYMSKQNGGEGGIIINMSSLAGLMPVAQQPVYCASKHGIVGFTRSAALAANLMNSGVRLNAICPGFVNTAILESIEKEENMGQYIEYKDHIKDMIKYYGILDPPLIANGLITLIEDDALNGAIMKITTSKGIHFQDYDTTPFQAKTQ
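NADH formation kinetics: reaction with 30 uM PGE2 and 1 mM NAD+ (final), 20 nM enzyme, Tris-HCl pH 8 with Tween 20, after 15 min compound preincubation at room temperature. Fluorescence change, last versus first of five reads.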
IMPase inh = qHTS Assay for Identifying the Cell-Membrane Permeable IMPase Inhibitors; Inositol monophosphatase 1 (Rattus norvegicus), P97697; 120,000 tested, under 10 active; CHO-M1 cells, IP1 accumulation, HTRF TR-FRET ratio; AID 901, 2007; inhibition (IP1 accumulation), % at 46.1 µM; active means well fitted curve in the direction sought with a large enough effect in the signal ratio, not every such curve was filed as active; inconclusive means small, poorly fitted or top-dose-only effect, or a change in a side signal; inactive means no such curve, though single readings can be large or run the other way; the % refers to the signal ratio;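 further: cells stimulated with carbachol in lithium chloride buffer; higher means more IMPase inhibition seen as more IP1 and lower FRET ratio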
Target sequence (P97697 whole entry, looked up): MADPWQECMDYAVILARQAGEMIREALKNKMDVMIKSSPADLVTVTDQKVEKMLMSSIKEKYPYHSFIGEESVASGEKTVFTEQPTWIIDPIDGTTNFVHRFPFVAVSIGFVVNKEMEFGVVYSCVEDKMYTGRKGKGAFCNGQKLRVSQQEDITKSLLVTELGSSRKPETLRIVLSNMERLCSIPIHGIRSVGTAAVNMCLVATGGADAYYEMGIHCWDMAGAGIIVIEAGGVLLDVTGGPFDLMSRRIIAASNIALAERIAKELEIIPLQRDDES
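Carbachol-driven Gq signalling in CHO-M1 cells (2000/well) generates IP1. Compounds that block IMPase raise IP1 and so reduce the FRET signal from Eu-anti-IP1 and d2-IP1 after a 10 min room-temperature lysis.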
A number is an active result; n = inactive; u = inconclusive; x = no result given; [ ] = another dose, or the depositor's remark. Unless noted, the call rests on the fitted dose curve; in most records, active means well fitted curve in the direction sought with a large enough effect; inconclusive means small, poorly fitted or top-dose-only effect, or another doubt; inactive means no such curve, though single readings can be large; an effect the other way counts as inactive or inconclusive.

SMILES	IMPase Li inh	ALDH1A1 inh	ALOX12 inhib	NPSR antag	HPGD inh	IMPase inh
COC(=O)c1cc(CSc2nc3ccccc3[nH]2)oc1C	n	n	n	n	n	n
CCCCN(CCCNC(=O)CN1C(=O)COc2ccccc21)c1ccccc1	n	13µM	n	u	n	n
Cc1cc[n+](CC(=O)c2ccc(NC(=O)c3ccccc3)cc2)c2ccccc12	n	n	x	n	x	x
O=C(Cc1coc(-c2ccc(F)cc2)n1)NC1CCCCC1	n	n	n	n	18µM	n
O=C(Nc1cccc(F)c1)c1ccc2c(c1)OCO2	n	n	n	n	u	n
Cn1c(C(C#N)/C(=N\S(=O)(=O)c2cccs2)c2ccccc2)nc2ccccc21 (centres undefined)	n	u	n	n	n	n
COc1ccc(CN(C(=O)c2ccco2)c2ccc(C)cc2)cc1OC	n	7.94µM	n	n[7.67 µM]	n	n
CCn1c(SCC#N)nc2ccccc2c1=O	x	x	x	n	x	x
CCn1c(SCC(=O)N/N=C/C=C\c2ccco2)nc2ccccc21	n	10µM	n	n	u	n
CCN1C(c2ccc(F)cc2)=CS/C1=C(\C#N)c1nnc2n1-c1ccccc1SC2	n	12.6µM	n	u	u	n
Fc1ccc(NC(=S)Nc2ccc(Br)cc2)cc1	n	n	n	n	n	x
CCOc1ccccc1C(=O)Nc1nnc(SCC(=O)N2CCOCC2)s1	n	u	x	n	x	x
Cc1ccc2oc(-c3ccc(C)c(NC(=O)Cc4cccs4)c3)nc2c1	12.6µM	u	n	n	u	n
Cc1ccc(S(=O)(=O)N(CCC#N)C2CCCCC2)c2nsnc12	n	u	n	n	n	x
Cc1ccccc1-n1ncc2c(SCC(=O)N3c4ccccc4CC3C)ncnc21 (centres undefined)	n	14.1µM	n	u	n	n
Cc1ccc2c(c1)NCC(C(=O)NC1CCCCC1)O2 (centres undefined)	n	n	n	n	13µM	n
CC1=C(C(=O)N2CCOCC2)C(c2ccc(O)cc2)NC(=S)N1 (centres undefined)	n	u	n	n	n	x
O=C(Nc1cccnc1)c1scc2c1OCCO2	n	n	n	u	n	n
CCN(Cc1ccncc1)C(=O)c1cccs1	n	n	n	n	n	n
C=CCn1c(SCC(=O)N2CCOCC2)nc(O)cc1=O	u	n	n	n	n	n
O=C(c1cc2nc(-c3ccc(F)cc3)cc(C(F)(F)F)n2n1)N1CCCC1	n	n	n	n	3.55µM	n
O/N=C\c1ccc(-c2ccccc2)o1	n	n	n	n	14µM	x
CCOC(=O)C1=C(C)NC(=O)CC1c1cc2c(cc1[N+](=O)[O-])OCO2 (centres undefined)	n	u	x	n	x	x
c1ccc(OCCN2C3=NCCN3c3ccccc32)cc1	x	n	n	n	x	n
Cc1ccccc1OCCn1c(=N)n(C(C)C)c2ccccc21	x	x	x	x	x	n
CCN(c1ccccc1)S(=O)(=O)c1ccc(Cl)c(NC(=O)COC(=O)c2cc(O)c3ccccc3c2O)c1	x	x	x	n	x	x
CC1CCCC(NC(=O)COC(=O)CCC2CCCC2)C1C (centres undefined)	n	11µM	n	n	u	n
CN1CCS/C1=C/C=C1\SC(=S)N(CC(=O)O)C1=O	n	11µM	x	n	x	x
COc1cc(-c2cc(=O)c3c(O)cc(O)cc3o2)ccc1O	n	u	x	n	x	x

Screens from PubChem BioAssay.
